# Source: PubChem BioAssay (several laboratories)
# Only some compounds are listed: those with a hit (about 3.2% of all), similar ones and a draw of the others.
# A3G deaminase = inhibitors of human APOBEC3G DNA deaminase | Q9HC16 | recombinant A3G, ssDNA deamination FAM/TAMRA fluorescence | inhibition, % at 20 µM | 330,000 compounds, 0.28% hits | AID 493012;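 active = inhibition of at least 40% at 20 µM, with no more than 30% in the related APOBEC3A deaminase screen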;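 note: plate controls were DMSO wells with A3G for no effect and wells lacking A3G enzyme for full effect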
# Target sequence (Q9HC16 whole entry, looked up): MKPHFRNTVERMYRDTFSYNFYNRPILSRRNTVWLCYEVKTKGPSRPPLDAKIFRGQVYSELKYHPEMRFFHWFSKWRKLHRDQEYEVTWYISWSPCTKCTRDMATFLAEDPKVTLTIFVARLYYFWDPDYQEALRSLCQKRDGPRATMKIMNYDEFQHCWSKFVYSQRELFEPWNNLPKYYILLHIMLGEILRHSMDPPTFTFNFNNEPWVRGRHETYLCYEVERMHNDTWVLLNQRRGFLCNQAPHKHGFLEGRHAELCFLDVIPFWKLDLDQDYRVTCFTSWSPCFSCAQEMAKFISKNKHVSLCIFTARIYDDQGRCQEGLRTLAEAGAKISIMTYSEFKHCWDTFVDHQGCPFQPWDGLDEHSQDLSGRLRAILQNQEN
# A3A deaminase = inhibitors of human APOBEC3A DNA deaminase; inhibition, % at 20 µM; recombinant A3A, FAM/TAMRA ssDNA deamination fluorescence; P31941; 330,000 compounds, 0.41% hits;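 active = at least 40% inhibition at 20 µM here, with at most 30% in a related deaminase screen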;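 note: plate controls were A3A with DMSO for no effect and wells lacking A3A enzyme for full effect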
# Target sequence (P31941 whole entry, looked up): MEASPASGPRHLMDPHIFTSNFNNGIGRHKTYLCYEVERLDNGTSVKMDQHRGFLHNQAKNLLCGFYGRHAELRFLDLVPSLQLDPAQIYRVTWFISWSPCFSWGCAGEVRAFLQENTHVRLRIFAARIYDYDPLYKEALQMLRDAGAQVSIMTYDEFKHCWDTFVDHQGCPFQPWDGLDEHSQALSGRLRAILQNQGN
# AHR activator = activates the human aryl hydrocarbon receptor | AID 2796 | 320,000 compounds, 2.5% hits | AHR-responsive luciferase reporter cells, luminescence | activation, % at 5 µM; in the data active = activation above about 47%;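 note: 0% = vehicle wells and 100% = reference agonist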
# NTR1 ag = activates human neurotensin receptor 1; P30989; NTR1-U2OS beta-arrestin-GFP spot imaging, agonist mode; activation, % at 20 µM; 330,000 compounds, 0.17% hits; AID 493036;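 active = activation at or above 40% of the spot to cytoplasm intensity ratio, with at least 20 cells analyzed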;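 note: 0% = DMSO without peptide and 100% = 100 nM NTR1 peptide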
# AHR act confirm = confirmation of human aryl hydrocarbon receptor activators; human cells, AHR-responsive luciferase reporter, luminescence; activation, % at 9 µM; 2,300 compounds, 87% hits; shares compounds with AHR activator; in the data active = activation above about 49%;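 note: HepG2 hepatoma cells carrying a DRE-driven firefly luciferase reporter; 0% = vehicle wells and 100% = reference agonist wells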
# PXR counter = counter-screen for AHR activators: human PXR activators | shares compounds with AHR activator | cell-based PXR reporter, luciferase luminescence | activation, % at 11.6 µM | 2,300 compounds, 88% hits; in the data active = activation above about 11%;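 note: human hepatoma DPX-2 cells expressing full-length human PXR; 0% = DMSO and 100% = reference agonist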
# Starred values were filed as active, the others as inactive; . = no result given.
SMILES,A3G deaminase,A3A deaminase,AHR activator,NTR1 ag,AHR act confirm,PXR counter
Cc1ccccc1-c1nc(-c2cccnc2)no1,-6,-4,107*,1,105*,.
COc1ccc(C(=O)COc2ccccc2C#N)cc1,-3,-1,90*,1,67*,23*
O=C(CSc1nnnn1-c1ccc(F)cc1)Nc1ccccc1F,-5,-4,.,0,.,.
Cc1ccnc(NC(=O)CCc2c[nH]c3ccccc23)c1,-6,-4,35,0,.,.
Oc1[nH]c2ccc(Br)cc2c1N=NC(=S)NCC1CCCO1 (configuration not stated),-5,-5,104*,10,72*,23*
CC(NC(=O)c1cc(-c2ccncc2)nc2ccc(Br)cc12)C1CCCO1 (configuration not stated),-3,-1,22,-1,.,.
O=C(NCC1CCCO1)c1cc2cc(Cl)ccc2[nH]1 (configuration not stated),-6,-6,4,-1,.,.
CN(C(=O)/C=C/c1ccc2c(c1)OCO2)c1ccccc1,4,-6,97*,1,79*,114*
Brc1cccc(-c2nnc(SCc3nc4ccccc4[nH]3)o2)c1,4,1,92*,0,42,29*
Cc1ccc(Nc2nc3ccccc3n3cnnc23)cc1C,-6,-6,20,4,.,.
COCCn1c(SCC(=O)Nc2ccccc2OC)nc2ccccc2c1=O,-2,0,4,2,.,.
Cn1/c(=N\NC(=O)C2CCCCC2)sc2ccccc21,-3,1,42,2,.,.
COc1ccc(-c2cc(=O)c3cc(C)ccc3[nH]2)cc1,-2,4,35,-1,.,.
CCN1CCN(S(=O)(=O)c2ccc(Cl)c(C(=O)N(C)Cc3cccs3)c2)CC1,0,3,0,-3,.,.
O=C(NC(=S)Nc1ccc2cn[nH]c2c1)c1ccccc1,-4,-1,84*,0,81*,75*
Cc1nn(Cc2ccc(F)cc2)c2sc(C(=O)Nc3nccs3)cc12,-2,3,96*,4,109*,38*
CN(C)c1ccc([C@@H]2[C@@H]([N+](=O)[O-])[C@H]3C=Cc4ccccc4N3[C@H]2C(=O)c2ccc(Cl)cc2)cc1,-3,2,107*,-2,98*,72*
Cn1cc([N+](=O)[O-])c(C(=O)N/N=C/c2ccc3c(c2)OCO3)n1,-4,-1,9,2,.,.
Cc1ccnc2nc(C(=O)OC(C)C(=O)NCc3ccccc3)nn12 (configuration not stated),-6,-4,-1,0,.,.
CNc1nc(Nc2ccc(C)c(Cl)c2)c2cnn(C)c2n1,-9,-3,37,7,.,.
C/C(=N\NC(=S)Nc1cccc(C)c1)c1ccccc1,-4,-3,84*,3,111*,42*
C#CCn1cc(/C=N/NC(=O)c2cc3ccccc3o2)c2ccccc21,-7,-5,112*,4,87*,.
COc1cc(/C=C/C(=O)c2cccc([N+](=O)[O-])c2)cc(OC)c1OC,-9,-3,3,18,.,.
O=C1c2ccccc2C(O)(c2ncc[nH]2)N1CCc1ccccc1 (configuration not stated),-5,5,98*,-1,105*,24*
O=C(COC(=O)Cn1cnc2ccccc21)Nc1cc2c(cc1Cl)C(=O)c1ccccc1C2=O,1,3,84*,14,146*,27*
SMILES,A3G deaminase,A3A deaminase,AHR activator,NTR1 ag,AHR act confirm,PXR counter
Cc1n[nH]c(=O)c2c(NC(=O)CSc3ccc(Br)cc3)oc(C)c12,-13,-5,3,0,.,.
COc1cccc(C(=O)NC2=NCCS2)c1,5,3,133*,2,55*,13*
O=C(NCc1ccco1)C(Cc1ccccc1)N1C(=O)c2ccccc2C1=O (configuration not stated),-4,1,112*,0,93*,66*
COCCCn1nnnc1SCC(=O)Nc1nc2ccccc2s1,-7,-1,112*,0,101*,61*
O=C(Nc1nc2c(Cl)cccc2s1)c1ccc(Br)o1,-3,5,102*,3,105*,67*
CCc1noc(C)c1C(=O)Nc1nc(-c2cccs2)cs1,-9,1,31,1,.,.
COc1ccc(NC(=O)CCSCCc2ccccn2)cc1OC,2,0,4,2,.,.
COc1ccccc1N=CC1=C(O)CC(c2ccccc2)CC1=O (configuration not stated),-1,0,100*,-1,94*,13*
O=C(c1ccc(-c2nc3ccccc3s2)o1)N1CCN(c2ccccc2O)CC1,-4,-2,89*,24,85*,37*
Cc1cc(Br)ccc1NC(=O)c1sc2ncnc(N3CCN(c4ccccn4)CC3)c2c1C,-4,0,80*,-1,91*,19*
O=C(CNC(=O)c1ccccc1)N/N=C/c1cn[nH]c1-c1ccccc1,-6,0,146*,-1,92*,20*
C[n+]1c2n(c3ccccc31)N=C(c1ccccc1)CS2,-10,-4,69*,1,52*,32*
CCOC(=O)Cn1cnc(-c2ccc([N+](=O)[O-])cc2)c1,-4,1,1,1,.,.
O=C(NCCC(NS(=O)(=O)OCC(Cl)(Cl)Cl)c1ccccc1)C(F)(F)F (configuration not stated),-12,-3,2,-4,.,.
Cc1cccc(N2CCN(C(=O)C3CCN(c4ncnc5c4nc4n5CCCCC4)CC3)CC2)c1C,-3,-2,-1,17,.,.
O=C(NC(=S)NNC(=O)c1ccccc1[N+](=O)[O-])c1ccc(Br)cc1,5,4,11,2,.,.
Cc1ccc(S(=O)(=O)N2CCC(C(=O)N3CCCC(C(F)(F)F)C3)CC2)cc1C (configuration not stated),-7,-2,-1,-1,.,.
CN(C)Cc1c(-c2ccc(Cl)cc2)nc2ccc(Cl)cn12,-9,-4,133*,2,109*,12*
COc1cc(NC(=O)C/C(C)=N/NC(=O)Cc2ccccc2)c(OC)cc1Cl,-1,3,147*,0,5,16*
Cc1nc(NC(=O)c2ccc(Cl)cc2)nc2cc3c(cc12)OCO3,-8,0,91*,2,71*,17*
O=C(Nc1ccc(F)c(Cl)c1)c1cncs1,-2,-1,101*,-1,95*,26*
c1cn(CCCNc2ncnc3sc4c(c23)CCC4)cn1,-5,-3,128*,0,92*,18*
CCOC(=O)Cc1c(C)nc2c(-c3cccc(Br)c3)cnn2c1C,-9,-1,100*,4,116*,21*
CCC(=O)Nc1ccc(C(=O)N/N=C/c2c(C)[nH]c3ccccc23)cc1,-7,0,21,-2,.,.
Cc1cc(C)c2[nH]c(O)c(N=NC(=S)NCC3CCCO3)c2c1 (configuration not stated),-4,-2,124*,1,100*,114*
O=C(NN=C1CCCCC1)c1cc(-c2ccccc2)n[nH]1,-6,-1,121*,-1,44,17*
COc1ccc(N=Cc2[nH]c3ccccc3c2O)cc1,-5,2,26,1,.,.
